Compound activity from PubChem.
This is a sample that favours compounds with a hit; in the whole collection about 4.6% have one here.
hcDAF12 agonist = activators of H. contortus DAF-12 nuclear receptor; HEK293 hcDAF-12 lit1-tk-luc reporter, luminescence; 0% DMSO, 100% Δ7-dafachronic acid; AID 652067; 370,000 compounds, 1.4% hits; activation, % at 6.8 µM;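 active = activation above the mean of all tested compounds plus 3 SD, cut at about 5.5% in these data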;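 note: 100% = response to 3 µM Δ7-dafachronic acid high control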
DAX1 inh-1 = NR0B1 (DAX1) inhibition. HEK293 Gal4-DAX1 luciferase reporter, luminescence. inhibition, % at 6.75 µM. P51843. 340,000 compounds, 0.99% hits;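 active = inhibition above the mean over all tested compounds plus 3 SD, cut at about 4.2% in these data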;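 note: 0% = DAX1-transfected cells with DMSO and 100% = empty-vector control cells with DMSO; inhibition shows as a rise in luminescence from relieved DAX1 repression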
hgDAF12 agonist = agonists of H. glycines DAF-12 nuclear receptor | HEK293 GAL4-hgDAF12 UAS-luciferase reporter, agonist luminescence; normalized to butyrate control | activation, % at 6.8 µM | 370,000 compounds, 1.8% hits | AID 687014;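 active = activation above a cutoff set at the mean of all screened compounds plus 3 SD, cut at about 10% in these data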;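 note: 0% = DMSO wells and 100% = sodium butyrate wells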
DAX1 inh-2 = inhibitors of DAX1 repression of SF-1 activated StAR promoter; HEK293T StAR-luciferase reporter, SF-1/DAX-1 repression relief; inhibition, % at 6.8 µM; 370,000 compounds, 1.1% hits; AID 652010;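 active = inhibition above the mean over all tested compounds plus 3 SD, cut at about 3.6% in these data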;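 note: 0% = DAX-1 cells with DMSO and 100% = cells lacking DAX-1 with DMSO; higher inhibition means more luminescence from relief of DAX-1 repression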
ssDAF12 agonist = activates DAF-12 receptor from parasite S. stercoralis | HEK293 ssDAF-12/GRIP1 lit1-tk-luc reporter, luminescence; % of 3 µM dafachronic acid response | activation, % at 6.8 µM | 370,000 compounds, 1% hits | AID 652126;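 active = activation above the mean over all tested compounds plus 3 SD, cut at about 0.9% in these data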;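 note: 0% = DMSO-only wells and 100% = 3 µM delta7-dafachronic acid wells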
Wee1 stabilizer = inhibitors of human Wee1 degradation; P30291; HeLa Luc-Wee1K328M stability, luciferase luminescence; 100% = proteasome inhibitor MG132 effect; reporter increase, % at 5 µM; 220,000 compounds, 1.2% hits; AID 1321;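 active = activation above the mean of all tested compounds plus 3 SD, set per screening run, cut at about 8.8% in these data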;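 note: cells exposed to compound for 20 h before luminescence read; 0% = DMSO alone and 100% = MG132 at 30 µM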
Target sequence (P30291 whole entry K328M): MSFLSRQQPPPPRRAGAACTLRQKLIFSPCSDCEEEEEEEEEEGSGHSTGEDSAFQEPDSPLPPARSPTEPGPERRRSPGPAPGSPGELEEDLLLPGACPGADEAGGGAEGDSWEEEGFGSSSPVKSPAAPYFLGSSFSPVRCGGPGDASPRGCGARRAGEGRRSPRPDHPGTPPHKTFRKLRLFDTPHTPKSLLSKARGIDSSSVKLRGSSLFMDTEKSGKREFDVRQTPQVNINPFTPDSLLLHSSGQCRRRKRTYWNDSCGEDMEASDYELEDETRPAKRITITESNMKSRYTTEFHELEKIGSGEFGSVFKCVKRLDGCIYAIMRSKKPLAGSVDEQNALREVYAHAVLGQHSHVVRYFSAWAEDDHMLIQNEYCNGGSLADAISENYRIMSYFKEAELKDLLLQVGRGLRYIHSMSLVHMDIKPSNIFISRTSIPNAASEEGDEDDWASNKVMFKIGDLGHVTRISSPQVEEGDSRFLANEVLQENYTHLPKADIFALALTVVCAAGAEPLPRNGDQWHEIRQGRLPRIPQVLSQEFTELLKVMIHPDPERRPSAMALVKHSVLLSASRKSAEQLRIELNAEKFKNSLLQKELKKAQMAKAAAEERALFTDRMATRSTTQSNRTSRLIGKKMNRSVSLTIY
Active calls of the source: *.

What do the screens show for `c1ccc(-c2noc(CC3CCCCC3)n2)nc1`?
hcDAF12 agonist: 5.4; DAX1 inh-1: 1.6; hgDAF12 agonist: 12.4*; DAX1 inh-2: 3.9*; ssDAF12 agonist: -0.9; Wee1 stabilizer: -1.5

Results for COc1cccc(OC)c1C(=O)NC(=S)Nc1ccc2c(c1)Cc1ccccc1-2 ?
hcDAF12 agonist: 3.6; DAX1 inh-1: 1.3; hgDAF12 agonist: -0.3; DAX1 inh-2: 0.5; ssDAF12 agonist: 0.1; Wee1 stabilizer: 0.2

What do the screens show for `Cc1nnc(Cc2ccccc2)c2n[nH]c(C)c12`?
hcDAF12 agonist: 3.3; DAX1 inh-1: 0.6; hgDAF12 agonist: 0.2; DAX1 inh-2: 1.3; ssDAF12 agonist: -1.2

Results for CC(/C=C\C=C\c1ccccc1)=N\NC(=O)c1cncc(Br)c1 ?
hcDAF12 agonist: -0.2; DAX1 inh-1: -0.4; hgDAF12 agonist: 1.3; DAX1 inh-2: -0.1; ssDAF12 agonist: -0.2; Wee1 stabilizer: -0.1

Results for Nc1nc(SCC(=O)N2CCCC2)[nH]c(=O)c1NC(=O)c1ccco1 ?
hcDAF12 agonist: 0.1; DAX1 inh-1: 0.6; hgDAF12 agonist: -0.7; DAX1 inh-2: 0.4; ssDAF12 agonist: 2.3*; Wee1 stabilizer: 0.0

Results for CSc1nsc2nc(=O)c(/C=C3\C(C)=Nc4ccccc43)c(N)n12 ?
hcDAF12 agonist: 4.6; DAX1 inh-1: 1.9; hgDAF12 agonist: 5.9; DAX1 inh-2: 0.9; ssDAF12 agonist: 0.9*; Wee1 stabilizer: 0.3

What do the screens show for `c1ccc(Nc2nnc(-c3cccc4ccccc34)o2)cc1`?
hcDAF12 agonist: 6.3*; hgDAF12 agonist: 8.1; DAX1 inh-2: 1.8; ssDAF12 agonist: 1.2*; Wee1 stabilizer: 5.5

How did CCOC(=O)C1=CCN(S(=O)(=O)c2ccc(Cl)cc2)C1c1ccc(C)cc1 (centres undefined) do in these assays?
hcDAF12 agonist: -0.9; hgDAF12 agonist: -2.9; DAX1 inh-2: -0.7; ssDAF12 agonist: -1.4

Results for O=C(N/N=C/C=C/c1ccccc1)c1n[nH]c2c1CCC2 ?
hcDAF12 agonist: -1.3; DAX1 inh-1: 0.1; hgDAF12 agonist: 3.2; DAX1 inh-2: -1.2; ssDAF12 agonist: -1.2; Wee1 stabilizer: 9.1*

What do the screens show for `COc1cc(C(=O)Nc2cccc(-c3cn4cccnc4n3)c2)cc(OC)c1OC`?
hcDAF12 agonist: -2.5; DAX1 inh-1: -1.1; hgDAF12 agonist: -5.3; DAX1 inh-2: -2.6; ssDAF12 agonist: -1.8; Wee1 stabilizer: 3.1

Results for Cc1ccc(NC(=O)c2ccc3nc[nH]c3c2)cc1C ?
hcDAF12 agonist: 5.9*; DAX1 inh-1: 2.0; hgDAF12 agonist: 8.9; DAX1 inh-2: 2.9; ssDAF12 agonist: 0.0; Wee1 stabilizer: 0.4

What do the screens show for `Oc1ccc(Br)cc1-c1cc(-c2ccccc2Cl)[nH]n1`?
hcDAF12 agonist: 4.5; DAX1 inh-1: 0.3; hgDAF12 agonist: 10.8*; DAX1 inh-2: 0.6; ssDAF12 agonist: -0.9; Wee1 stabilizer: -0.4

How did Cc1cc2nc(-c3ccc(Cl)cc3)c(CC3CCCCC3)n2c(C)c1Br do in these assays?
hcDAF12 agonist: 6.1*; hgDAF12 agonist: 3.8; DAX1 inh-2: 3.5; ssDAF12 agonist: 1.4*

How did CCN(Cc1cccs1)c1ncnc2ccc(-c3ccc4c(c3)OCO4)cc12 do in these assays?
hcDAF12 agonist: -1.6; hgDAF12 agonist: -0.1; ssDAF12 agonist: -2.0

What do the screens show for `COC1C=CC=C(C)C(=O)NC2=CC(=O)C(N)=C(CC(C)CC(OC)C(O)C(C)C=C(C)C1OC(N)=O)C2=O` (centres undefined)?
hcDAF12 agonist: -4.6; DAX1 inh-1: -2.0; hgDAF12 agonist: -11.4; DAX1 inh-2: -6.9; ssDAF12 agonist: -2.5

What do the screens show for `O=C(N[C@@H]1C[C@@H]2O[C@@H](CO)CC[C@@H]2O[C@@H]1CCc1ccc(-c2ccccc2)cc1)c1cnccn1`?
hcDAF12 agonist: -0.1; hgDAF12 agonist: 8.7; DAX1 inh-2: -1.6; ssDAF12 agonist: -1.0

How did Cc1ccc(C(=O)Nc2ccc(Cl)cc2C(F)(F)F)c(Cl)c1 do in these assays?
hcDAF12 agonist: -0.3; DAX1 inh-1: 0.8; hgDAF12 agonist: 12.6*; DAX1 inh-2: 0.1; ssDAF12 agonist: -0.8; Wee1 stabilizer: 0.6

Results for CC(=O)Nc1ccc(N2C(=O)CC(Sc3nc4ccccc4s3)C2=O)cc1 (centres undefined) ?
hcDAF12 agonist: 0.6; DAX1 inh-1: 1.1; hgDAF12 agonist: -1.4; DAX1 inh-2: -0.4; ssDAF12 agonist: 3.9*; Wee1 stabilizer: -2.9

How did CC(C)CN1C(=O)[C@@]2(CC(=O)N(C)C2c2ccccc2)c2cc(-n3cc(-c4ccccc4)nn3)ccc21 (some centres undefined) do in these assays?
hcDAF12 agonist: -1.2; hgDAF12 agonist: 3.1; DAX1 inh-2: 0.3; ssDAF12 agonist: -1.3

Results for Cc1nc(NC(=S)NC(=O)COc2ccc(Cl)cc2)ccc1Br ?
hcDAF12 agonist: 0.2; DAX1 inh-1: 6.0*; hgDAF12 agonist: 2.0; DAX1 inh-2: -0.5; ssDAF12 agonist: -0.8; Wee1 stabilizer: -4.6

What do the screens show for `Cc1ccnc(NC(=O)c2cc(-c3ccc(Cl)s3)nc3ccccc23)c1`?
hcDAF12 agonist: 0.0; DAX1 inh-1: 4.7*; hgDAF12 agonist: 1.6; DAX1 inh-2: 0.7; ssDAF12 agonist: 0.1

How did COc1ccc(C(=O)c2c3ccc(OC)cc3[n+]([O-])n2Cc2ccc(C(N)=O)cc2)cc1 do in these assays?
hcDAF12 agonist: 6.3*; DAX1 inh-1: 2.3; hgDAF12 agonist: 3.9; DAX1 inh-2: 0.3; ssDAF12 agonist: 0.7

What do the screens show for `COc1ccc2c(C)cc3nncn3c2c1`?
hcDAF12 agonist: 1.2; DAX1 inh-1: 4.2*; hgDAF12 agonist: -0.4; DAX1 inh-2: 0.0; ssDAF12 agonist: -0.7; Wee1 stabilizer: 3.0

Results for CCOc1ncccc1C(=O)OCC(=O)Nc1c(C)cc(C)cc1C ?
hcDAF12 agonist: -1.1; DAX1 inh-1: 0.1; hgDAF12 agonist: -1.3; DAX1 inh-2: -0.4; ssDAF12 agonist: -0.5; Wee1 stabilizer: 2.8

How did Cc1cccc(Cc2cnc(N3C(=N)SC(C)C3=O)s2)c1 (centres undefined) do in these assays?
hcDAF12 agonist: -2.1; DAX1 inh-1: -0.1; hgDAF12 agonist: -1.6; DAX1 inh-2: -0.5; ssDAF12 agonist: -1.6; Wee1 stabilizer: 9.6*

Results for COc1ccc(C(=O)Cn2cnc3ccccc3c2=O)c(OC)c1 ?
hcDAF12 agonist: 2.8; DAX1 inh-1: 1.3; hgDAF12 agonist: 5.7; DAX1 inh-2: 3.6*; ssDAF12 agonist: -0.9

How did CCOC(=O)c1sc(Nc2nc(C)cc(OC)n2)nc1C do in these assays?
hcDAF12 agonist: 4.8; DAX1 inh-1: 4.5*; hgDAF12 agonist: -0.8; DAX1 inh-2: -0.1; ssDAF12 agonist: -1.3; Wee1 stabilizer: -2.8

How did CC(C)C[C@H]1CN([C@@H](Cc2ccccc2)CN2CCC[C@H]2CN2C(=O)C(=O)NC[C@@H]2Cc2ccc(O)cc2)C(=O)C(=O)N1CC1CCCCCC1 do in these assays?
hcDAF12 agonist: -0.2; hgDAF12 agonist: 0.4; DAX1 inh-2: -1.6; ssDAF12 agonist: -1.1

How did Cc1nn(-c2ccc(Cl)c(Cl)c2)c(=O)c2ccccc12 do in these assays?
hcDAF12 agonist: 3.6; DAX1 inh-1: 0.3; hgDAF12 agonist: 5.3; DAX1 inh-2: 0.5; ssDAF12 agonist: -0.1; Wee1 stabilizer: -1.0
